From the supplement of paper PMC6555819

Test system: PPARg:RXRa (NR concentration 180 nM, RXRa partner concentration 90 nM)
Test: PBM binding z-score (relative to random genomic background probes); higher = stronger binding; sequences stand for … in GC…GCGATTGACAGCGTAGAATGAAGG
In short: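 The probes on custom Agilent 4×180K protein-binding microarrays were double-stranded, with 34-nt variable regions bearing direct-repeat seeds, single-nucleotide variants, half-site ablations and random human genomic background sequences. Incubation lasted 1 h with ligand-free nuclear receptor dimers in PBS pH 7.4, 2% milk, 0.02% Triton X-100, 1 mM DTT, 0.2 mg/mL BSA and 0.4 mg/ml salmon testes DNA. Antibodies against each partner (one per run) detected bound dimers, and fluorescence scans were regression-normalized. Binding z-scores take the random background probes as reference.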

Sequence | PBM binding z-score
TTACCAAGGTGAAAGTCGTTGATCCCTCTGTAGA | 0.615
GTACGAAGGTGAATAGGTCGTTGATGAGTAGGCG | 1.38
TGTTGTAGATCAACAGGAGGTTAAGAAAGATCGA | -0.033
TCATATAGGTAAATGCTAGGTGAGAGTCCGATCT | 0.622
GATACAGTGTCAGCTAGAGGCCAGAGTATGGAAA | 0.158
CCTACTGGGACACGAAAGGTCATTGATTCAGTGA | 4.68
TCTCGGAGGACACGAGAGGTCAGAGCTCGACATC | 0.952
CGTCGAAGGTCAAAGGTCAGTGAAGAGATGACGG | 10.4
TCTACAGGGTCAAAGGCCAGAGTACGAATGTCGA | 7.62
TCTAGCAGGCCAGAGGATCACTCAAGAGGTACGG | 0.826
CCTACTGGGCCAAAGGTTATTGATTCCAATGCTC | 10.4
CGTCCAAGGTCAATGGTAGGTCAGTGAAAGCATT | 3.76
TCTCGGAGGAGACGAAAGGTCAGAGCTCGACATC | 3.2
TGAATGAGTTTATAAGATCAGGGAACGTTGCAAA | 0.119
ATCTCTAGGTAAAGATAGTTCGGTGAATGCAAAT | 0.266
AGAACGAGGGCACGCTGAGTTGAAAGCAGAGTAG | 2.11
TGAATGAGGTTATACGATCAGGGAACGTTGCAAA | 1.33
TGAATGAGATTAAAGATCAGGGAACGTGGCGTCG | 1.02
GATACAGGGTCACCTAGAGGCCAGAGTATGGAAA | 6.93
CTGGAAAGGTCGTGCTCAGGTGAGTATACCAAAC | 2.63

Sequence | PBM binding z-score
TTACCAAGGTGTAAGGTCGTTGATGCACGCCTTG | 2.4
CGTCAAAGTTCAACTAAGGTACCGTAAAGCACGC | 4.93
CGTCCAAGGTCAAGGTTAGTGAAAGAGACTCGAA | 5.02
TCTGCTAGATCAGTTGGTCAGCTAACGAGCTGCC | -0.552
TCATATAGTTAAATGCTAGGTGAAAGTCCGATCT | 0.464
CCAACTGGGGCATAAGGTTACCATAAGCCAGCCC | 3.63
ATCTCTAGGTAACAAGTGCAGTGAAAGAGAGGAC | 1.07
GCATATAGGTAAAACAAGGTGAAAGTCCGATTGT | 1.32
TTACCAAGGTGAAAGGCCGTTGATGCACGCCTTG | 3.77
CCTATTAGTTGACCAGAAGGGCAACCGAAGCTCG | 0.395
TCTCGGAGGACACGAAGATCAGAGCTTTCCAGAG | 0.181
TCTGCTAGGTCAACGATGGTCAGCCAATCTGCTA | 2.73
CCGACTGGGGCATAAGGTTACGATAAGCCAGCCC | 2.58
ACTAGCAGGCCAAGGGTCACCCAAGATTAGTCCG | 8.49
ACTTACGGGTCAACGAGGTAATAGCACGCGTATA | 5.56
GCTACCAGGCCATTTGGGTCACTCAATGACGGGC | 0.923
TCGAGTAGGTTAGTCGGGGCATTCATCCAACATA | 0.0659
CGAACTAGCTCAGAACAGGACAGTGAAGGATGAT | 0.544
TCATATAGGTAAAGGCGAAAGTCGAACGATATGA | 1.1
